The whole screen tested about 310,000 compounds, of which about 14,000 (4.5%) showed an effect of 50% or more. Effects have a minus sign here. The sample holds strong results, similar compounds and a random draw of the others, so the mix is not that of the screen.
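Note: peak tail current of the secondary pulse compared with the same well before compound.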

human ether-à-go-go-related gene (hERG) potassium channel, sequence (Q12809 whole entry, looked up): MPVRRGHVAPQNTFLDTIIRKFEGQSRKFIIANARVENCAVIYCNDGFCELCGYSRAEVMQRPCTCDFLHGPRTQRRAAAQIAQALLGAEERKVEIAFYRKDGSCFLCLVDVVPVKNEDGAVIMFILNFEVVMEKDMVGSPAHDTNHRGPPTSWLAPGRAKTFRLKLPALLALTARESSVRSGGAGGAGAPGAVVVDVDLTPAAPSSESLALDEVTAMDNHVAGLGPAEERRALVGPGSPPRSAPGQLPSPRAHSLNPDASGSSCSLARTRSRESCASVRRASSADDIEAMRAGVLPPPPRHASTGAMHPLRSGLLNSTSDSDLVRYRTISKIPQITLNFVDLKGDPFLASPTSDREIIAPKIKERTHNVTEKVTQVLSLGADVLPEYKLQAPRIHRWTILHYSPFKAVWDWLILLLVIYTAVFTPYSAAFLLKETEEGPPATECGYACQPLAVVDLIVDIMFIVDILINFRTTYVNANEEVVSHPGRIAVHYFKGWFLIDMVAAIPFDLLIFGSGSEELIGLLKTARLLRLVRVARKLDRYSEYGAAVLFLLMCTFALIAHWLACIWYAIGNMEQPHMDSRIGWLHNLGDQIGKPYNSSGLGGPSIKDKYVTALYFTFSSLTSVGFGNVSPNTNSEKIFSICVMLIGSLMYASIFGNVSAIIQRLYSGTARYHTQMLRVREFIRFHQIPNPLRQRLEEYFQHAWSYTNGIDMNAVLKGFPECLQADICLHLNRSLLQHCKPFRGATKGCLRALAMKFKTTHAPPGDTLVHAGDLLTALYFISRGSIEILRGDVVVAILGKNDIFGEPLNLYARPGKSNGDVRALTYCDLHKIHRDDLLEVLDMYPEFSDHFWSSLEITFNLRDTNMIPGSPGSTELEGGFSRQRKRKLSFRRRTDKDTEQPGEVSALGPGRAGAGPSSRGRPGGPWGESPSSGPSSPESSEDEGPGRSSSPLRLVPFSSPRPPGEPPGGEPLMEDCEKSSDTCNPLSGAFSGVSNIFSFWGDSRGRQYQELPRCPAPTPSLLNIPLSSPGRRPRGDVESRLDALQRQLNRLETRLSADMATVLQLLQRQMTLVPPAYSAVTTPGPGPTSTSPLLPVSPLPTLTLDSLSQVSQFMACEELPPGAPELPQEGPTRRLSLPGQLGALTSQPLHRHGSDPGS

This test concerns the target human ether-à-go-go-related gene (hERG) potassium channel (human, UniProt Q12809). As to the kind of experiment: primary screen, population patch clamp on CHO cells stably expressing hERG; higher = less effect of the substance.
`CCc1ccc(CN(C)CC(=O)Nc2ccc3c(c2)CCC3)cc1`: the “hERG current change (%, negative = inhibition) at 10uM” value was 9.39%.

As to `Cn1c2c(c(=O)c3ccccc31)CCC(C)(C)O2`, the “hERG current change (%, negative = inhibition) at 10uM” value is on record as -3.57%. Then `c1ccc(Cn2ncc3c(Nc4ccccc4)ncnc32)cc1`, with 6.01%; and `Cc1ccc(-n2nc3c(=O)n(C(C)C(=O)NCc4ccco4)nc(C)c3c2C)cc1` (centres unmarked), with -41.3%. `O=C1CS/C(=N/N=C/c2ccccc2)N1Cc1ccco1`: the “hERG current change (%, negative = inhibition) at 10uM” value is on record as 1.4%. For `COc1ccccc1N1CCN(CC(O)COc2ccc(S(=O)(=O)N3CCOCC3)cc2)CC1.Cl` (centres unmarked), the “hERG current change (%, negative = inhibition) at 10uM” value was determined as -4.3%.

As to `COc1ccc(OC)c(S(=O)(=O)N2CCC(C(=O)N3CCCCCC3)CC2)c1`, the “hERG current change (%, negative = inhibition) at 10uM” value came to 5.45%. Then `COc1ccc(N2CC(C(=O)N3CCN(C(=O)c4ccco4)CC3)CC2=O)cc1` (centres unmarked), with -53.3%; and `COc1ccc(OC)c(N2Cc3ccccc3C2)c1`, with 12%. Then `CC(C)(C)NC(=O)C(c1ccc(O)cc1)N(C(=O)CCC(=O)Nc1nccs1)c1cccc(F)c1` (centres unmarked), with 16.8%; and `COc1cc(C(=O)NC2CCN(Cc3ccccc3)CC2)cc(Cl)c1OC(C)C`, with -61.2%. Take `O=C(c1cc(COc2ccc(F)cc2F)on1)N1CCN(C(=O)c2ccco2)CC1`: the “hERG current change (%, negative = inhibition) at 10uM” value is -57.3%.

In the case of `CC(C)Cn1c(=S)[nH]c2ccccc2c1=O`, the “hERG current change (%, negative = inhibition) at 10uM” value is 22%. On to `COc1ccc(CCN(C)C(=O)c2oc3ccccc3c2C)cc1OC`, for which the “hERG current change (%, negative = inhibition) at 10uM” value is on record as -0.562%. Turning to `Cc1ccc(C)c(N2CCN(CCCNC(=O)Cn3cc4c(n3)CCC(C)C4)CC2)c1` (centres unmarked), the “hERG current change (%, negative = inhibition) at 10uM” value is reported as -63.4%.

Take `Cc1ccc(C)c(NC(=S)NNC(=O)c2csc3c2CCC(C)C3)c1` (centres unmarked): the “hERG current change (%, negative = inhibition) at 10uM” value is 3.17%. Then `NS(=O)(=O)c1ccc(CCNC(=O)/C=C/c2cccc([N+](=O)[O-])c2)cc1`, with -13.7%.

In the case of `COc1cc(Br)cc(CN2CCN(C/C=C/c3ccccc3)CC2)c1O`, the “hERG current change (%, negative = inhibition) at 10uM” value is listed as -32.1%. On to `CC(Oc1cccc(Cl)c1)C(=O)Nc1ccc([N+](=O)[O-])cn1` (centres unmarked), for which the “hERG current change (%, negative = inhibition) at 10uM” value was -62.2%.

On to `CCc1ccc(-c2csc3ncn(Cc4ccc(C(=O)O)cc4)c(=O)c23)cc1`, for which the “hERG current change (%, negative = inhibition) at 10uM” value is 4.9%. For the molecule `O=C(O)c1c(C(=O)O)c(-c2ccc(Br)cc2)n2c1CSC2`, the “hERG current change (%, negative = inhibition) at 10uM” value is 15%. Then `CC(=O)Nc1ccc(C)cc1`, with 12.2%. Then `COc1cc2ccccc2cc1C(=O)N(CCN(C)C)c1nc2c(F)cc(F)cc2s1.Cl`, with -10.1%; and `CCOC(=O)c1ccc(NC(=S)N(Cc2cccnc2)Cc2ccco2)cc1`, with -53.2%.

`CSc1ccc(CCCCCCOC(=O)C(C)(C)C)cc1`: the “hERG current change (%, negative = inhibition) at 10uM” value came out at 3.95%. For the molecule `CC(=O)c1ccc(NC(=O)COC(=O)c2ccccc2Sc2ccccc2C#N)cc1`, the “hERG current change (%, negative = inhibition) at 10uM” value is reported as 18%. Turning to `COc1ccc(-n2cc(CN(C)Cc3n[nH]c(=O)[nH]3)c(-c3cccc(F)c3)n2)cc1`, the “hERG current change (%, negative = inhibition) at 10uM” value was -15.4%. With `Cc1c(Cl)cccc1NC(=S)N(CCCN1CCOCC1)Cc1ccco1`, the “hERG current change (%, negative = inhibition) at 10uM” value was -43.9%.

`CCC/C(O)=C1\C(=O)CC(c2ccccc2)CC1=NCCc1c(C)[nH]c2ccccc12` (centres unmarked): the “hERG current change (%, negative = inhibition) at 10uM” value is on record as -39.3%. Then `CCOc1ccc(C(=O)N2CCN(c3cnn(-c4ccccc4)c(=O)c3Cl)CC2)cc1`, with -77.8%; and `CC(C)(C)c1cc(C(=O)NNc2cccc(Cl)c2)n(Cc2ccccc2)n1`, with -4.28%; and `CC1CC(C)CN(C(=O)C2CCCN(c3ncnc4c3nc3n4CCCCC3)C2)C1` (centres unmarked), with -35.8%. Regarding `Cc1nn(C(=O)c2cccc([N+](=O)[O-])c2)c(C)c1Sc1ccccc1`, the “hERG current change (%, negative = inhibition) at 10uM” value came out at 7.61%. In the case of `CCOC(=O)c1c(C)[nH]c(C(=O)N2CCCC(C(=O)c3cccc(OC)c3)C2)c1C` (centres unmarked), the “hERG current change (%, negative = inhibition) at 10uM” value is recorded as -8.55%. Then `COc1cc(C(=O)OCCCOC(=O)c2cc(OC)c(OC)c(OC)c2)cc(OC)c1OC`, with 0.241%; and `CC(=O)N1CCN(CCN=CC2=C(O)CC(c3cccs3)CC2=O)CC1` (centres unmarked), with 8.53%; and `COc1ccc(C2SCC(C(=O)NCc3ccc(F)cc3)N2C(C)=O)cc1` (centres unmarked), with -20.2%. Then `CCOC(=O)C(NC(=O)Cc1ccccc1)(Nc1cc(C)on1)C(F)(F)F` (centres unmarked), with 3.97%; and `COc1ccc(C2C(C#N)=C(N)Oc3c2c(-c2ccccc2)nn3-c2ccccc2)c(OC)c1OC` (centres unmarked), with -1.15%. Then `Cc1cccc(OCC(=O)Nc2ccc(C(=O)NCc3cccnc3)cc2)c1`, with -0.608%.

`O=C(Cn1cc2c(n1)CCCC2)Nc1ccccc1Br`: the “hERG current change (%, negative = inhibition) at 10uM” value was 1.06%. Take `CC(C)OC(=O)c1ccc(OC(=O)c2cccnc2)cc1`: the “hERG current change (%, negative = inhibition) at 10uM” value amounted to 12.5%. Then `CCCCc1nc2cc(C(=O)NCc3ccccn3)ccc2o1`, with 2.61%. Regarding `COCCN1CCN(Cc2cn(C)nc2-c2ccc(Oc3ccccc3)cc2)CC1`, the “hERG current change (%, negative = inhibition) at 10uM” value is -65.2%.

Regarding `Cc1ccc(-c2noc(CN(C(=O)CCN3C(=O)c4ccccc4C3=O)C(C)C)n2)cc1`, the “hERG current change (%, negative = inhibition) at 10uM” value is recorded as -63.6%. In the case of `COc1ccc(S(=O)(=O)NCc2ccncc2)cc1NC(=O)c1ccccc1C`, the “hERG current change (%, negative = inhibition) at 10uM” value is -36.6%. For the molecule `COc1ccc2[nH]c(=O)c(CN(CCCN(C)C)C(=O)Nc3ccccc3)cc2c1`, the “hERG current change (%, negative = inhibition) at 10uM” value was determined as -29.2%. Then `CCN1CCN(CC(O)COc2ccc(C(C)=O)cc2)CC1.Cl` (centres unmarked), with 2.15%; and `CCCn1c(CC)nc([N+](=O)[O-])c1S(=O)(=O)c1ccccc1`, with -23.8%. Then `O=[N+]([O-])c1ccc(Cl)cc1CN1CCCCCC1`, with -3.36%.

Turning to `COc1cc(C(=O)Nc2cc(C)cc(C)c2)c(-n2cnnn2)cc1OC`, the “hERG current change (%, negative = inhibition) at 10uM” value is 14.7%. Then `Cl.c1ccc(CNc2c3c(nc4ccccc24)CCC3)cc1`, with -75.3%; and `CSCC(C)N1CCC(CO)(CCCc2ccccc2)CC1` (centres unmarked), with -55.7%; and `COc1ccc2c(C)cc(N3CCN(c4ccc(F)cc4)CC3)nc2c1`, with -25.7%.

For the molecule `O=C(OCc1cccc([N+](=O)[O-])c1)c1cc2ccccc2oc1=O`, the “hERG current change (%, negative = inhibition) at 10uM” value is on record as 20.7%.

For `O=C(NCCc1c[nH]c2ccccc12)/C(=C\c1cccnc1)NC(=O)c1ccccc1Br`, the “hERG current change (%, negative = inhibition) at 10uM” value is -65.1%. Then `COC(=O)c1[nH]c2cc(OC)ccc2c1NC(=O)CN1CCN(c2cccc(C)c2)C(C)C1` (centres unmarked), with -0.154%; and `C=CCn1c(NCc2ccc(OC)cc2O)nc2ccccc21`, with -23.1%. Consider `CC1=C(C(=O)OCc2ccccc2)C(c2ccc(C)o2)C2=C(CCCC2=O)N1` (centres unmarked), for which the “hERG current change (%, negative = inhibition) at 10uM” value is listed as -23.7%. Then `CC(Oc1ccc(C#N)cc1)C(=O)c1ccc(F)c(F)c1` (centres unmarked), with -51.6%. Then `Cc1ccc(N(CC2CO2)S(=O)(=O)c2ccc(C)cc2)cc1` (centres unmarked), with -5.18%. Then `OC1(c2cccs2)CN(c2ccc(Cl)cc2)C2=[N+]1CCCS2.[Br-]` (centres unmarked), with -73.6%; and `CC(=O)c1c(CSc2ccccc2)oc2ccc(O)c(CN(C)C)c12.Cl`, with -70.8%; and `O=S(=O)(NCC1CCCO1)c1cccc(S(=O)(=O)N2CCCC2)c1` (centres unmarked), with -14%.

Consider `Clc1ccc(-c2c[n+]3c(n2-c2ccccc2)SCC3)cc1.[Cl-]`, for which the “hERG current change (%, negative = inhibition) at 10uM” value is -62.7%.

For the molecule `O=C(NC1CC1)c1cc(-c2ccccn2)nc2ccccc12`, the “hERG current change (%, negative = inhibition) at 10uM” value is -29.5%. Then `Cc1ccc(S(=O)(=O)N(C)C)cc1-n1c(SCC(=O)Nc2ccc(F)c(F)c2F)nc2ccccc2c1=O`, with 8.58%; and `COc1ccc(C(c2nnnn2C2CCCCC2)N2CCN(C)CC2)c(OC)c1` (centres unmarked), with -4.87%; and `CCN1CCN(c2cc(C)c3cc(NC(=S)N(C)Cc4ccccc4)ccc3n2)CC1`, with -77.7%.

Turning to `COc1ccc(N2CCN(CCC(=O)c3ccc4ccccc4c3)CC2)cc1`, the “hERG current change (%, negative = inhibition) at 10uM” value is on record as -11.2%. Then `CC(CCN1C(Nc2ccccc2)=NC[C@@H]1Cc1ccccc1)c1ccccc1` (some centres unmarked), with -74.8%; and `O=C(c1cc(-c2ccccc2Cl)nc2ccccc12)N1CCOCC1`, with -6.68%; and `CCN(CC(=O)NCc1ccc(Cl)cc1)C(=O)c1ccc(S(=O)(=O)N(C)C)cc1`, with -33.2%. Then `Cc1cc(C)c2c(c1)c(C)cc1nnc(SCC(=O)c3cccs3)n12`, with -2.98%; and `CCCCCCNC(=O)N[C@H](Cc1ccc(O)cc1)C(=O)NCCC[C@H]1CN2C(=NC[C@H]2CCC)N1CC1CCC1`, with 9.27%. `COc1cc2c(-c3ccc4[nH]ccc4c3)c(-c3ccc(C#N)cc3)oc(=O)c2cc1OC`: the “hERG current change (%, negative = inhibition) at 10uM” value is on record as 20.9%.

In the case of `O=C(CSc1ccc2nnc(-c3ccncc3)n2n1)Nc1ccc2c(c1)OCO2`, the “hERG current change (%, negative = inhibition) at 10uM” value is 7.8%. Then `COc1ccc(NS(=O)(=O)c2cccc(C(=O)NCC(c3ccc(OC)cc3)N3CCCC3)c2)cc1` (centres unmarked), with -46.7%; and `c1coc(-c2cc(C3CCNCC3)[nH]n2)c1`, with 15.5%. Then `Cc1nnc(SCC(=O)Nc2ccc(-c3nc4ccccc4s3)cc2)s1`, with 23.4%; and `COc1ccc(-c2cc(C(=O)Nc3ccccc3O)c3ccccc3n2)cc1`, with 13.1%. Consider `CN1CCN(CCCc2c3c(cc4c2CCC4)CCC3)CC1.Cl`, for which the “hERG current change (%, negative = inhibition) at 10uM” value was -19.8%. Then `COc1ccccc1N1CCN(C2CC(=O)N(c3ccccc3)C2=O)CC1` (centres unmarked), with 24.1%; and `COc1ccc(C(=O)N2CCC(C(=O)Nc3ccc(C)cc3)CC2)cc1`, with -75.9%.

On to `COc1cc(C)c(Br)cc1S(=O)(=O)NCCN1CCOCC1`, for which the “hERG current change (%, negative = inhibition) at 10uM” value is given as 12.5%. Then `Cc1cccc(N2CCN(C(=O)c3ccc4c(c3)CCN4S(C)(=O)=O)CC2)c1C`, with -14.8%.

These data come from publication PMC4336329 (PLoS ONE, 2015).
